Experimental data: PubChem BioAssay (EPA / NIEHS)
Results filed as inconclusive are left out. Active and inactive are the calls of the source. The calls were made as follows, unless noted: active = hit-call score of the fitted dose curve at least 0.9, where 1 is the maximum; inconclusive = response in the unintended direction; inactive = score below 0.9.

Assays:
[1] = Tanguay_ZF_120hpf_EYE_legacy: (Legacy) Oregon State University Tanguay Lab 120 Hour Post-fertilization zebrafish Assay for Eye Malformation (AID 2283636);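 also: binary presence or absence of eye malformation scored by brightfield in 120 hpf larvae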
How it was run: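 Dechorionated Tropical 5D zebrafish embryos, one per well from 6 hpf, static exposure to 120 hpf at 28C, 0.64% DMSO. Eye malformation scored present/absent by brightfield; dead embryos not scored.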

[2] = Tanguay_ZF_120hpf_SNOU_legacy: (Legacy) Oregon State University Tanguay Lab 120 Hour Post-fertilization zebrafish Assay for Snout Malformation (AID 2283637)
How it was run: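 Dechorionated tropical 5D wild-type zebrafish embryos exposed statically from 6 to 120 hpf at 28C, one per well, in 0.64% DMSO. Snout malformation scored as present/absent by brightfield at 120 hpf; dead embryos not scored.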

[3] = Tanguay_ZF_120hpf_JAW_legacy: (Legacy) Oregon State University Tanguay Lab 120 Hour Post-fertilization zebrafish Assay for Jaw Malformation (AID 2283638);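 as to AC50: active means more embryos with jaw malformation than DMSO controls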
How it was run: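 Static waterborne exposure of dechorionated wild-type (Tropical 5D) zebrafish from 6 to 120 hpf at 28C, 0.64% DMSO vehicle; 5uM trimethyltin chloride served as positive control. Jaw morphology recorded as binary at 120 hpf.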

[4] = Tanguay_ZF_120hpf_OTIC_legacy: (Legacy) Oregon State University Tanguay Lab 120 Hour Post-fertilization zebrafish Assay for Otic Vesicle Malformation (AID 2283639)
How it was run: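 Tropical 5D wild-type zebrafish embryos statically exposed in 0.64% DMSO at 28C until 120 hpf; 5uM trimethyltin chloride as positive control. Otic vesicle malformation scored present/absent by brightfield; dead embryos not scored; gain fitted versus DMSO.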

[5] = Tanguay_ZF_120hpf_PE_legacy: (Legacy) Oregon State University Tanguay Lab 120 Hour Post-fertilization zebrafish Assay for Pericardial Edema (AID 2283640)
How it was run: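 Read-out is the presence or absence of pericardial edema at 120 hpf under brightfield, with gain of signal fitted against DMSO controls. Larvae (5D wild-type) were statically exposed at 28C with 0.64% final DMSO.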

[6] = Tanguay_ZF_120hpf_BRAI_legacy: (Legacy) Oregon State University Tanguay Lab 120 Hour Post-fertilization zebrafish Assay for Brain Malformation (AID 2283641)
How it was run: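 Brain malformation in Tropical 5D zebrafish was recorded as a binary endpoint after static compound exposure from early development to 120 hpf at 28C. Activity was analysed against DMSO as negative control.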

[7] = Tanguay_ZF_120hpf_PFIN_legacy: (Legacy) Oregon State University Tanguay Lab 120 Hour Post-fertilization zebrafish Assay for Pectoral Fin Malformation (AID 2283648);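 also: each larva judged yes or no for fin defect by brightfield with dead larvae skipped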
How it was run: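 Dechorionated Tropical 5D wild-type zebrafish embryos, one per well, statically exposed from 6 to 120 hpf at 28C with 0.64% DMSO final. Pectoral fin malformation scored present/absent by brightfield at 120 hpf; not scored in dead embryos.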

[8] = Tanguay_ZF_120hpf_CFIN_legacy: (Legacy) Oregon State University Tanguay Lab 120 Hour Post-fertilization zebrafish Assay for Caudal Fin Malformation (AID 2283649)
How it was run: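 Embryos were collected from Tropical 5D wild-type adults and dechorionated at 4 hpf. At 6 hpf each was exposed, one per well, at 0.64% DMSO and 28C. At 120 hpf fin morphology was scored; dead embryos were excluded.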

[9] = Tanguay_ZF_120hpf_PIG_legacy: (Legacy) Oregon State University Tanguay Lab 120 Hour Post-fertilization zebrafish Assay for Pigmentation Malformation (AID 2283650)
How it was run: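 Dechorionated Tropical 5D wild-type embryos, one per well from 6 hpf, statically exposed at 28C in the dark until 120 hpf, 0.64% DMSO final. Pigmentation scored present/absent by brightfield microscopy; dead embryos not scored; fitted versus DMSO.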

[10] = Tanguay_ZF_120hpf_SWIM_legacy: (Legacy) Oregon State University Tanguay Lab 120 Hour Post-fertilization zebrafish Assay for Swim Bladder Malformation (AID 2283654);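 also: swim bladder malformation in each larva scored yes or no under brightfield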
How it was run: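 Dechorionated wild-type Tropical 5D zebrafish embryos, one per well from 6 hpf, were statically exposed at 28C until 120 hpf in 0.64% DMSO. Swim bladder malformation scored as present/absent by brightfield microscopy; not scored in dead larvae.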

[11] = Tanguay_ZF_120hpf_TRUN_legacy: (Legacy) Oregon State University Tanguay Lab 120 Hour Post-fertilization zebrafish Assay for Truncated Body (AID 2283655)
How it was run: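 5D wild-type larvae; pronase dechorionation; static exposure 6→120 hpf, 28C; DMSO 0.64% final; 5uM trimethyltin chloride positive control. Readout: presence/absence of truncated body, analyzed relative to DMSO.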

[12] = Tanguay_ZF_120hpf_NC_legacy: (Legacy) Oregon State University Tanguay Lab 120 Hour Post-fertilization zebrafish Assay for Notochord and Tail Malformation (AID 2283656)
How it was run: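 Dechorionated Tropical 5D wild-type zebrafish embryos, one per well from 6 hpf, statically exposed to 120 hpf at 28C in 0.64% DMSO final. Notochord distortion scored present/absent by brightfield; dead embryos excluded.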

[13] = read-out: ABC Transporter (ABCB1), ABCB1 (gene 5243); assay: CLD_ABCB1_6hr: CellzDirect (CLD) Gene Expression Assay for ABC Transporter (ABCB1) at 6 hours (AID 2283659);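 also: hits raise ABCB1 transcript above the DMSO vehicle baseline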
How it was run: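 Primary human hepatocytes (two donor preparations) dosed daily for two days with chemicals at multiple concentrations, 0.2% DMSO vehicle; harvested 6 h post-dose. ABCB1 mRNA induction quantified by qNPA chemiluminescence; gain-of-signal fitted versus DMSO.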

[14] = read-out: Broad substrate specificity ATP-binding cassette transporter ABCG2 (Homo sapiens) (UniProt Q9UNQ0); assay: CLD_ABCG2_6hr: CellzDirect (CLD) Gene Expression Assay for ABC Transporter (ABCG2) at 6 hours (AID 2283660)
How it was run: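 Primary human hepatocytes dosed daily with chemicals at multiple concentrations (0.2% DMSO vehicle), harvested 6 h after dosing. ABCG2 mRNA induction read by quantitative nuclease protection assay (qNPA) chemiluminescence; gain of signal fitted against DMSO baseline.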

[15] = read-out: xenobiotic metabolism (CYP1A1), CYP1A1 (gene 1543); assay: CLD_CYP1A1_6hr: CellzDirect (CLD) Gene Expression Assay for xenobiotic metabolism (CYP1A1) at 6 hours (AID 2283661);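 as to AC50: potency for transcript induction above DMSO vehicle baseline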
How it was run: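 Primary human hepatocytes from two donors, compound versus 0.2% DMSO vehicle. CYP1A1 mRNA measured 6 h after dosing by quantitative nuclease protection assay with chemiluminescent read-out; induction fitted relative to DMSO, cytotoxicity flagged by microscopy.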

[16] = Tanguay_ZF_120hpf_CIRC_legacy: (Legacy) Oregon State University Tanguay Lab 120 Hour Post-fertilization zebrafish Assay for Circulatory Malformation (AID 2283651)
How it was run: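 Dechorionated wild-type 5D zebrafish embryos, one per well, statically exposed from 6 to 120 hpf at 28C with 0.64% DMSO; circulatory malformation scored present/absent by brightfield microscopy at 120 hpf, dead embryos excluded.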

[17] = Tanguay_ZF_120hpf_SOMI_legacy: (Legacy) Oregon State University Tanguay Lab 120 Hour Post-fertilization zebrafish Assay for Somite Malformation (AID 2283647)
How it was run: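 5D WT zebrafish; chorion removed 4 hpf; 1 embryo/well from 6 hpf; static exposure to 120 hpf, 28C, 0.64% DMSO final. Endpoint: somite malformation, binary, brightfield. Mortality excluded.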

[18] = read-out: kallikrein-3 (KLK3), KLK3 (gene 354); assay: LTEA_HepaRG_KLK3: Life Technologies and Expression Analysis (LTEA) Assay for kallikrein-3 (KLK3) using HepaRG (AID 2283652; active = hit-call score of the fitted dose curve at least 0.9, where 1 is the maximum; inactive = score below 0.9); settings: mRNA level, 48 h; actives raise or lower the signal
How it was run: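 Differentiated human HepaRG cells in serum-free induction medium exposed 48 h in duplicate, eight-point half-log series from 100 uM in 0.5% DMSO. KLK3 mRNA by qRT-PCR, normalised to ACTB, GAPDH, POLR2A; bidirectional fit versus DMSO.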

[19] = read-out: solute carrier (SLC10A1), SLC10A1 (gene 6554); assay: LTEA_HepaRG_SLC10A1: Life Technologies and Expression Analysis (LTEA) Assay for solute carrier (SLC10A1) using HepaRG (AID 2283657; active = hit-call score of the fitted dose curve at least 0.9, where 1 is the maximum; inactive = score below 0.9); settings: mRNA level, 48 h; actives raise or lower the signal
How it was run: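 HepaRG cells (single lot) exposed 48 h in serum-free induction medium, 8-point half-log series from 100 uM top in 0.5% DMSO, duplicate. SLC10A1 mRNA by qRT-PCR normalised to ACTB, GAPDH, POLR2A; bidirectional fit versus DMSO.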

[20] = read-out: matrix metalloproteinase-1 (MMP1), MMP1 (gene 4312); assay: LTEA_HepaRG_MMP1: Life Technologies and Expression Analysis (LTEA) Assay for matrix metalloproteinase-1 (MMP1) using HepaRG (AID 2283658; active = hit-call score of the fitted dose curve at least 0.9, where 1 is the maximum; inactive = score below 0.9); settings: mRNA level, 48 h; actives raise or lower the signal
How it was run: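 Bidirectional concentration-response fitting relative to 0.5% DMSO gives the endpoint, derived from MMP1 mRNA levels (qRT-PCR) in human HepaRG cells treated 48 h with chemicals up to 100 uM.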

Measured: AC50

Sequence of Broad substrate specificity ATP-binding cassette transporter ABCG2 (Homo sapiens) (Q9UNQ0 whole entry, looked up): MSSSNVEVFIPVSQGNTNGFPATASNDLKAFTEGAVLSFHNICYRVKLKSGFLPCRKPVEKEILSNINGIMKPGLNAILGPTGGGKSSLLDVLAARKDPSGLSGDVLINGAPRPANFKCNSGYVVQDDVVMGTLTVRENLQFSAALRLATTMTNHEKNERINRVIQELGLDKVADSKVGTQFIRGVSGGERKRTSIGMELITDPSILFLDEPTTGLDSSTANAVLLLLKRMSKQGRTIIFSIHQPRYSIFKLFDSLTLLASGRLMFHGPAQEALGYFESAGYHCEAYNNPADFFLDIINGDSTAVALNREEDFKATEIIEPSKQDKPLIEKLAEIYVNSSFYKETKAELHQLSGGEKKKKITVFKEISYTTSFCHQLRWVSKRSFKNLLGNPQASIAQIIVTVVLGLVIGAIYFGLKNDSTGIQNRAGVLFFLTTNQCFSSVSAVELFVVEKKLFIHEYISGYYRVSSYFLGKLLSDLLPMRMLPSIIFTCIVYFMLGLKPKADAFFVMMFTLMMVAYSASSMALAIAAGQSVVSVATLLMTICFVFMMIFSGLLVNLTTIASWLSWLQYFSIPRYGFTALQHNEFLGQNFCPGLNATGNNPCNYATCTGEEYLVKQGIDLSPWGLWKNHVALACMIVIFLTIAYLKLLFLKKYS

CNC(=O)ON=C(C)SC
active: [3] 39.5 µM
inactive: [1] | [2] | [4] | [5] | [6] | [7] | [8] | [9] | [10] | [11] | [12] | [13] | [14] | [15]

O=C(O)c1cc(Oc2ccc(C(F)(F)F)cc2Cl)ccc1[N+](=O)[O-]
inactive: [1] | [2] | [3] | [4] | [5] | [6] | [7] | [8] | [9] | [10] | [11] | [12] | [13] | [14] | [15]

CCOP(=S)(OCC)SCCSCC
active: [15] 4.01 µM
inactive: [1] | [2] | [3] | [4] | [5] | [6] | [7] | [8] | [16] | [10] | [11] | [12] | [13] | [14]

O=c1ccc(=O)[nH][nH]1
inactive: [1] | [3] | [4] | [5] | [6] | [17] | [7] | [8] | [9] | [10] | [11] | [13] | [14]
active: [12] 41.6 µM

CC(=NC#N)N(C)Cc1ccc(Cl)nc1
inactive: [1] | [2] | [3] | [4] | [6] | [17] | [7] | [8] | [9] | [10] | [11] | [12] | [14]

CC(COc1ccc(Oc2ccccc2)cc1)Oc1ccccn1 (configuration not stated)
inactive: [2] | [3] | [4] | [5] | [6] | [17] | [7] | [8] | [9] | [18] | [10] | [11] | [12] | [20] | [14] | [15]
active: [19] 27.9 µM

CCCSP(=O)(OCC)Oc1ccc(Br)cc1Cl (configuration not stated)
active: [15] 10.2 µM
inactive: [2] | [3] | [4] | [5] | [6] | [17] | [7] | [8] | [9] | [10] | [11] | [13] | [14]

Cc1nn(-c2cc(NS(C)(=O)=O)c(Cl)cc2Cl)c(=O)n1C(F)F
inactive: [1] | [2] | [3] | [4] | [5] | [6] | [17] | [7] | [9] | [10] | [11] | [13] | [14] | [15]
